F508del corr = CFTR F508del correction in bronchial cells; CFBE cells, YFP halide quenching; stimulated with forskolin plus potentiator P3; % fluorescence drop versus neutral controls; activity (quench increase), % at 7.58 µM; actives 0.36% (n = 350,000); AID 720511;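 active means mean added fluorescence quench of at least 8% versus neutral control, with both replicates also reaching 8%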;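 further: cells transiently co-express mutant CFTR-F508del with the halide-sensitive YFP; corrector assay measuring rescue of mutant channel to the surface after 24 h compound exposure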
Statin myotox sup = suppressors of simvastatin-induced myotoxicity in C2C12 myotubes | ATP luminescence, 48 h; scaled: DMSO 0, geranylgeraniol control 100 | rescue of ATP level, % at 7.49 µM | actives 0.78% (n = 330,000);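 active means mean ATP rescue above about 67%, or every replicate alone reaching that limit, limit read from the data, passing the limit was not always enough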;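 further: myotubes were challenged with 10 µM simvastatin during compound exposure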
ARNT-TACC3 inh = disrupts binding between human ARNT and TACC3; Q9Y6A5; AlphaScreen His-ARNT PAS-B/GST-TACC3 binding, luminescence; TACC3 fragment carries E629A point mutation; actives 0.66% (n = 390,000); inhibition, % at 9.99 µM; AID 623870;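 active means mean inhibition of replicates at least 50% and at least half of replicates each reaching 50%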
PglD inh = PglD (C. jejuni) enzyme inhibition; AID 602405; actives 0.098% (n = 360,000); purified PglD enzyme, DTNB colorimetric CoA detection; inhibition, % at 12.5 µM; in the data active means inhibition above about 16%, passing the limit was not always enough
Of the large screens only hits and unclear results are named; the others gave an inactive call. Rows were chosen to be rich in hits. Some 1.4% of all compounds tested hit in one or more screens of this group.

Cc1ccc(C(=O)N/C(=C\c2ccco2)C(=O)NCCCn2ccnc2)cc1C	ARNT-TACC3 inh 77
COc1ccccc1C(C)Nc1ccc(S(=O)(=O)N2CCN(C)CC2)cc1[N+](=O)[O-] (configuration not stated)	ARNT-TACC3 inh 65
CCCC(=O)NC1=C(Cl)C(=O)c2ccccc2C1=O	F508del corr 45, ARNT-TACC3 inh 25 (no result: Statin myotox sup, PglD inh)
O=C(N/N=C/c1c(O)n(-c2ccc(Cl)cn2)c(=O)c2ccccc12)C1CC1	ARNT-TACC3 inh 68 (no result: F508del corr, Statin myotox sup, PglD inh)
COc1ccc(CN2CC(C(=O)NCCCN3CCOCC3)CC2=O)cc1 (configuration not stated)	Statin myotox sup 98.5 (no result: F508del corr)
Cn1cc(CN2CCN(c3ccc(Cl)cn3)CC2)c(-c2ccccc2F)n1	none
C[C@@H]1CN([C@@H](C)CO)S(=O)(=O)c2ccc(Br)cc2O[C@@H]1CN(C)Cc1ccncc1	none
COc1cc(NC(=O)Cc2cccs2)ccc1-n1cnnn1	Statin myotox sup 94 (no result: F508del corr, PglD inh)
Cc1ccc(C(=O)NC(C)c2ccc(-n3ccnc3)cc2)cc1S(=O)(=O)N1CCOCC1 (configuration not stated)	none (no result: ARNT-TACC3 inh)
COCC(=O)N1C[C@@H](C)[C@H](OC)CN(C)C(=O)c2ccc(NC(=O)c3cnccn3)cc2OC[C@@H]1C	none (no result: Statin myotox sup, ARNT-TACC3 inh, PglD inh)
CCN(CC)c1ccc(/C=N/NC(=O)c2cnccn2)cc1	F508del corr 11 (no result: Statin myotox sup, PglD inh)
COc1ccc(C(=O)N2CCc3cc(OC)c(OC)cc3C2)cc1OC	Statin myotox sup 122.2 (no result: F508del corr)
COc1ccc(C)cc1NC(=O)C(OC(=O)c1ccc(Cl)c(S(=O)(=O)N(C)c2ccccc2)c1)c1ccccc1 (configuration not stated)	F508del corr 9.2
C[C@H](CO)N1C[C@H](C)[C@H](CN(C)C(=O)C2CCCCC2)OCCCC[C@H](C)Oc2ccc(NC(=O)Nc3ccc(C(F)(F)F)cc3)cc2C1=O	none (no result: Statin myotox sup, ARNT-TACC3 inh)
C[C@H]1CCCCO[C@H](CN(C)C(=O)Nc2ccc3c(c2)OCO3)[C@@H](C)CN([C@@H](C)CO)C(=O)c2cc(NC(=O)CCCN(C)C)ccc2O1	none (no result: Statin myotox sup)
C[C@H](CO)N1C[C@H](C)[C@H](CN(C)Cc2ccncc2)Oc2cc(C3=CCCCC3)ccc2S1(=O)=O	none
CN1CCN(c2nc3c(c(=O)n(C)c(=O)n3C)n2Cc2cccc3ccccc23)CC1	Statin myotox sup 115.6 (no result: F508del corr)
C=CCNC(=S)NNC(=O)c1cccn(Cc2ccc(Cl)cc2)c1=O	ARNT-TACC3 inh 52 (no result: F508del corr)
O=C(N/N=C/c1ccccn1)C1CC1	none (no result: F508del corr, Statin myotox sup)
CC(=O)OC1CCC2(C)C(=CCC3C2CCC2(C)C3CC3ON=C(C)C32)C1 (configuration not stated)	F508del corr 11
Cc1ccc(C2CC(c3cccs3)=NN2C(=O)c2ccc(Br)o2)cc1 (configuration not stated)	Statin myotox sup 93 (no result: F508del corr)
C[C@@H]1CN([C@@H](C)CO)C(=O)Cc2cc(NC(=O)CCN3CCOCC3)ccc2O[C@H]1CN(C)C	none
C/C=C/c1ccc([C@H]2[C@@H](CNC(=O)CC)N(C(=O)COC)[C@H]2CO)cc1	F508del corr 14.4
O=C(N/N=C/c1c(O)ccc2ccccc12)c1ccc[n+](CCO)c1	ARNT-TACC3 inh 64 (no result: Statin myotox sup, PglD inh)
O=C(Cc1cccc2ccccc12)NN1C(=O)CSC1=S	none (no result: Statin myotox sup, PglD inh)
COc1ccc(NC(=O)Nc2ccc3c(c2)CC(=O)N([C@H](C)CO)C[C@H](C)[C@@H](CN(C)Cc2ccc(C(=O)O)cc2)O3)cc1	none (no result: Statin myotox sup, ARNT-TACC3 inh, PglD inh)
CN(C)c1ccc(-c2cc(O)c3ncccc3c2)cc1	none
CCNC(=O)C[C@@H]1CC[C@H]2[C@H](COc3ccc(NC(=O)Nc4ccc(C)cc4)cc3C(=O)N2C)O1	none
On1ccccc1=S	ARNT-TACC3 inh active
CC(=O)Nc1ccc(Oc2ncccn2)cc1	none (no result: F508del corr, Statin myotox sup)
COc1ccc(S(=O)(=O)Nc2ccccc2C)cc1	none (no result: F508del corr, Statin myotox sup)
COc1ccc(S(=O)(=O)Nc2ccc3c(c2)C(=O)N([C@@H](C)CO)C[C@@H](C)[C@@H](CN(C)C(=O)c2ccccc2)OCCCC[C@@H](C)O3)cc1	none
COc1cccc(NC(=O)CCC(=O)Nc2cc(OC)c(NC(=O)c3cccs3)cc2OC)c1	ARNT-TACC3 inh 50
O=C(CN1CCOCC1)NCC[C@H]1CC[C@@H](NC(=O)c2ccc3c(c2)OCO3)[C@@H](CO)O1	none
O=C(NCC(=O)N(c1ccc(Cl)cc1)C(C(=O)NC1CCCC1)c1ccncc1)c1ccco1 (configuration not stated)	none
O=C(CN1CCCCC1)Nc1ccc(C(F)(F)F)cc1Cl	Statin myotox sup 91
COc1ccc(S(=O)(=O)Nc2cccc3c2O[C@@H](CN(C)S(=O)(=O)c2ccc(OC)cc2)[C@H](C)CN([C@@H](C)CO)C3=O)cc1	none (no result: Statin myotox sup, ARNT-TACC3 inh, PglD inh)
CC1(C)Cc2c(c(-c3ccco3)nc3sc4c(NCCN5CCOCC5)ncnc4c23)CO1	F508del corr 9.7 (no result: Statin myotox sup, ARNT-TACC3 inh, PglD inh)
C[C@H]1CN([C@@H](C)CO)C(=O)c2cc(C3=CCCC3)cnc2O[C@@H]1CN(C)S(=O)(=O)c1cn(C)cn1	none
O=C(CCNC(=O)c1ccco1)Nc1nc(-c2ccccc2)cs1	F508del corr 8.8 (no result: ARNT-TACC3 inh)
O=C(C[C@H]1C=C[C@H](NC(=O)c2ccncc2)[C@H](CO)O1)Nc1ccc(-c2ccccc2)cc1	none (no result: Statin myotox sup, ARNT-TACC3 inh, PglD inh)
C#CCN(C)CCCOc1ccc(Cl)cc1Cl	F508del corr 8.9
O=C(O)C1=NN(c2ccccc2)C(=O)CC1	none
O=C(C[C@@H]1CC[C@H]2[C@@H](COC[C@@H](O)CN2Cc2ccc(Oc3ccccc3)cc2)O1)N1CCc2ccccc2C1	none
COc1ccc2c3c([nH]c2c1)[C@@H](CO)N(S(=O)(=O)c1cn(C)cn1)CC31CCN(CC2CCCCC2)CC1	F508del corr 8.6 (no result: Statin myotox sup, ARNT-TACC3 inh, PglD inh)
CC(=O)Nc1ccc(CN2CCC(N3CCC(C(=O)NC4CC4)CC3)CC2)cc1	none (no result: ARNT-TACC3 inh)
c1ccc2nc3c(ccc4ccccc43)cc2c1	none
Cn1cnc(S(=O)(=O)N[C@H]2C=C[C@H](CC(=O)NCC3CC3)O[C@H]2CO)c1	none
C[C@H](CO)N1C[C@H](C)[C@H](CN(C)Cc2ccc(Oc3ccccc3)cc2)Oc2ccc(NS(=O)(=O)c3ccc(F)cc3)cc2CC1=O	none
CC1Nc2ncnc(N3CCOCC3)c2N(Cc2ccccc2)C1=O (configuration not stated)	ARNT-TACC3 inh 23
N#C[C@@H]1[C@H](c2ccc(C#CCC3CCCC3)cc2)[C@@H](CO)N1C(=O)CN1CCOCC1	none
Cn1c(/N=C/c2c(O)ccc3ccccc23)nc2ccccc21	Statin myotox sup 75 (no result: F508del corr)
O=C(N/N=C/c1c(O)n(-c2ccc(Cl)cn2)c(=O)c2ccccc12)c1ccncc1	ARNT-TACC3 inh 42 (no result: F508del corr, Statin myotox sup)
CO[C@H]1CN(C)C(=O)c2ccc(NC(=O)c3ccc(F)cc3)cc2OC[C@H](C)N(C(=O)CN(C)C)C[C@H]1C	none (no result: ARNT-TACC3 inh, PglD inh)
Cc1nn(C)cc1CNC(=O)Nc1cccc(Cl)c1	Statin myotox sup 113 (no result: F508del corr)
Cc1ccccc1/C=N/N1C(=O)CSC1=S	ARNT-TACC3 inh 39
S=c1[nH]nc(-c2ccccn2)n1/N=C/c1ccc(Br)s1	ARNT-TACC3 inh 99 (no result: F508del corr, Statin myotox sup, PglD inh)
